Data published in PubChem BioAssay AID1347076 (National Center for Advancing Translational Sciences (NCATS), 2019).
About 13,000 (3.2%) of roughly 400,000 compounds were called active. About 18% were inconclusive and are not listed. Only a selection was taken, and actives are over-represented in it overall. A number with no mark means an inactive call. Calls follow the shape of the dose curve; as a rule, active = well fitted cell-killing curve with a large enough effect; inconclusive = small, poorly fitted or top-dose-only effect, or effect the other way; inactive = flat fitted curve, though single readings scatter.

Test: qHTS assay for MDR1-selective chemotherapeutics: Primary screen using the drug-selected MDR subline cells KB-V1; also: nearly all actives have a fitted effect of over 60% in size
Conditions: KB-V1 MDR cells viability, CellTiter-Glo, 72 h; series mostly up to 46.1 µM; activity change, negative = cytotoxicity: at the top concentration
Outline: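 Potencies derive from concentration-effect curves fitted to normalized luminescence (CellTiter-Glo) of KB-V1 cells treated for 72 h at 37 degrees C in phenol-red-free DMEM containing 10% FBS.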
% is scaled to controls: 0 for no effect and ±100 for the full control effect; potency is read from the fitted curve at half-maximal effect.

Compound | activity change, negative = cytotoxicity | Potency
O=C(Nc1ccc(S(=O)(=O)Nc2ncccn2)cc1)c1cncc(Br)c1 | 0% | –
CCCc1nc2c3ccccc3ccn2c1Cc1ccccc1C(F)(F)F | 20.4% | –
CN(Cc1c(F)cccc1Cl)C(=O)COC(=O)Cn1cnc2ccccc2c1=O | -0.17% | –
CC(=O)Nc1ccc(NC(=O)c2cc3sccc3n2Cc2ccc(F)cc2)cc1 | 0% | –
C=CCN(CC=C)S(=O)(=O)c1ccc(C(=O)Nc2nc3c(s2)CCc2ccccc2-3)cc1 | -28.4% | –
CCOC(=O)c1[nH]c(C)c(C(=O)OCC(=O)N2c3ccccc3CC2C)c1C (stereo unspecified) | – | 2.06 µM (active)
COc1ccc(C(=O)CC(=O)C(=O)Nc2cc([N+](=O)[O-])ccc2OC)cc1 | -1.07% | –
CN1OC[C@@H]2CN(C(=O)C(C)(C)C)[C@H](c3ccc(-n4ccnc4)cc3)C[C@@H]21 | 0% | –
COc1ccc(-c2cc3nc(NCCOc4ccccc4)ccn3n2)cc1 | -1.29% | –
CC(C)(C)NC(=O)C(CCc1ccccc1)n1c(=O)c(-c2ccccc2)nc2ccccc21 (stereo unspecified) | -14% | –
COc1ccc(Cl)cc1NC(=O)c1cccc(N2C(=O)C3CC=CCC3C2=O)c1 (stereo unspecified) | 3.02% | –
CS(=O)(=O)/C(C#N)=C/c1cccn1S(=O)(=O)c1ccc([N+](=O)[O-])cc1 | 14.5% | –
O=C(Nc1cccc2c1CCCC2)C1CCN(C(=O)NC2CCCCC2)CC1 | – | 13 µM (active)
CCCCCc1c(C)nc(N2CCN(Cc3ccc4c(c3)OCO4)CC2)[nH]c1=O | 8.37% | –
CN(CC(=O)Nc1cccc(F)c1)CC(=O)Nc1cccc([N+](=O)[O-])c1 | – | 11.6 µM (active)
Oc1c(CN2CCCC2)cc(COCc2ccccc2)c2cccnc12 | – | 20.6 µM (active)
CCCCCc1c(Cc2ccccc2)ncn1CCc1ccccc1OC | -27.9% | –
O=C(CSc1ccc(-c2ccc(F)cc2)nn1)Nc1ccc2c(c1)OCCO2 | -21% | –
CC(C)c1cc(C(N)=O)c(NC(=O)c2cccc(COc3ccc(Br)cc3)c2)s1 | – | 20.6 µM (active)
CCOC1=C2CN(S(=O)(=O)c3ccc(C)cc3)[C@H](c3cccs3)C[C@H]2[C@H]2C(=O)N(c3ccccc3)C(=O)[C@H]2C1 | 14.3% | –
COCC1CCCCN1C(=O)c1cc(COc2ccc(C)c(C)c2)on1 (stereo unspecified) | -25.6% | –
COc1ccc(-c2ccc3ncnc(NCc4cccs4)c3c2)cc1OC | 12.9% | –
CC(=NCc1ccco1)C1=C(O)c2ccccc2C1=O | -27.6% | –
COc1cccc(CNC(=O)c2ccc3c(Cl)c4c(nc3c2)CCCC4)c1 | -11.6% | –
Cc1ccccc1NC(=O)Cn1c(=O)n(CC2CCC(C(=O)NCCc3ccccc3)CC2)c(=O)c2ccccc21 (stereo unspecified) | -5.31% | –
Cc1ccc(C)c(N2CCN(C(=O)CCCCCn3c(=S)[nH]c4ccc(N5CCOCC5)cc4c3=O)CC2)c1 | -24.5% | –
